Bioassay records from PubChem BioAssay.
An excerpt weighted towards active compounds, which were near 0.44% of everything screened.
PolyA inh: polyadenylation inhibitors in yeast reporter cells, primary screen, luminescence, S. cerevisiae. S. cerevisiae SKY197-pL101 polyadenylation reporter, beta-gal luminescence; efflux-impaired pdr1/pdr3 knockout yeast; score 100 = 6 SD above DMSO. activity score, % at 12 µM. hit rate 0.02% among 300,000. AID 1875, 2009;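 active = lowest replicate activity score at least 50, where 100 means six control SD above control mean; inconclusive = lowest score under 50 but half or more replicates reach 50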;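 also: yeast exposed to compound for 9 h at 30 °C; higher score means more reporter readthrough which indicates perturbed polyadenylation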
VLA-4 inh: inhibition in human VLA-4 binding assay, primary screen, VLA-4 allosteric modulator project, MLPCN library, flow cytometry, VLA-4 expressing cells | inhibition, % (about 7 µM as worked out from the volumes in the protocol) | Integrin alpha-4 (Homo sapiens), P13612 | hit rate 0.2% among 330,000 | ligand binding flow cytometry; in the data active = inhibition above about 50%
ABCB6 inh MLPCN: ABCB6 transporter inhibitors, primary screen, K562-ABCB6 cells, flow cytometry, MLPCN library; ATP-binding cassette sub-family B member 6 (Homo sapiens), Q9NP58; K562-ABCB6 porphyrin accumulation, 1 h; active compounds read low; hit rate 0.19% among 360,000; fluorescence ratio to DMSO, % at 10 µM; AID 602162, 2011;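 active = fluorescence ratio to DMSO below 75%, the collection mean minus 3 SD; inconclusive = too few cells collected in the well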;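 also: signal is porphyrin accumulated inside mitochondria; 100% equals median channel fluorescence of DMSO control wells; lower ratio means ABCB6 inhibition with less porphyrin fluorescence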
Target sequence (Q9NP58 whole entry, looked up): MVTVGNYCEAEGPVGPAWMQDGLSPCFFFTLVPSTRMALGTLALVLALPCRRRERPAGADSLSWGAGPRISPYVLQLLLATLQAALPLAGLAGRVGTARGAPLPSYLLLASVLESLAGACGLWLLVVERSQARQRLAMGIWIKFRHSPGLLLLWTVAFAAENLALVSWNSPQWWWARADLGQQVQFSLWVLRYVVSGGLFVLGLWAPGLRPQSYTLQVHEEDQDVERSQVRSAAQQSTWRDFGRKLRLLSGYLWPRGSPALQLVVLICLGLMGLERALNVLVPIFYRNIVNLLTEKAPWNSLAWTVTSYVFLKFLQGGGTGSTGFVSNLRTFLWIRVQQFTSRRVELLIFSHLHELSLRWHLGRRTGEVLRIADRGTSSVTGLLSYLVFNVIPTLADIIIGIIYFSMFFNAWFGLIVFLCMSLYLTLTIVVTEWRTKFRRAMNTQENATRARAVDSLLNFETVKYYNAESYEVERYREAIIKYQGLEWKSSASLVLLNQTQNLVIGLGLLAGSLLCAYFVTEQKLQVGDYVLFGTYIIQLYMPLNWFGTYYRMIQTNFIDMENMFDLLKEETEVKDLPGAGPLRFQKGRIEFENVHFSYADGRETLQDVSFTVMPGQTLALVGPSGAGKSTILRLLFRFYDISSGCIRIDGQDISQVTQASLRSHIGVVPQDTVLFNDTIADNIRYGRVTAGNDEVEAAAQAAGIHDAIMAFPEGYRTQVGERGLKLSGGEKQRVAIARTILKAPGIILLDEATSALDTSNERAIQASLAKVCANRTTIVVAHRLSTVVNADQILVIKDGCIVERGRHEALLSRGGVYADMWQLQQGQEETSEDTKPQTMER
JMJD2C inh: inhibitors of GASC-1 histone demethylase, primary screen, biochemical, fluorescence, DELFIA europium | Lysine-specific demethylase 4C (Homo sapiens), Q9H3R0 | GST-JMJD2C(1-420) H3K9me3 demethylation | inhibition, % at 2.35 µM | hit rate 0.069% among 330,000;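 active = more than half of a compound's replicate wells show inhibition beyond 50%, single wells judged on their own value; inconclusive = some, but no more than half, of replicates pass 50% inhibition; inactive = no replicate passes 50% inhibition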;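 also: signal counts dimethyl H3K9 product captured on neutravidin plate; 0% = median of DMSO wells and 100% = 0.3 times that DMSO median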
The depositor's hits bear a star; ? = inconclusive; . = not tested or not shown.

SMILES | PolyA inh | VLA-4 inh | ABCB6 inh MLPCN | JMJD2C inh
O=C(Cc1cccc2ccccc12)N1CCCc2ccccc21 | -24.5 | -0.5 | 94.0 | 57.6*
COc1ccc(C2SCC(=O)N2c2c(C)n(C)n(-c3ccccc3)c2=O)cc1OC (stereo not drawn) | 66.7* | 15.8 | 101.0 | 52.8
CCN(CC)CCn1c(N)nc2ccccc21 | -1.4 | -4.1 | 98.0 | -1.3
Cn1c(=O)c(Nc2ccc(O)cc2)c2c3c(cccc31)C(=O)c1ccccc1-2 | -8.8 | -2.9 | 92.0 | 59.6*
COc1cc(/C=N/O)cc(Br)c1OCC(=O)NCc1ccccc1 | -6.8 | 12.3 | 105.0 | 4.3
C=CCn1c(SCC(=C)C)nc2c1c(=O)[nH]c(=O)n2C | ? | -18.5 | 100.0 | -0.4
COc1cccc(OCC(=O)NN=C2c3ccccc3-c3ccccc32)c1 | -12.1 | 12.3 | 44.0* | -0.3
CC(Sc1nnnn1-c1ccccc1)C(=O)Nc1ccccc1-c1ccccc1 (stereo not drawn) | -0.2 | 2.4 | 95.0 | -1.7
O=C(Nc1ccc(Br)cc1)/C(=C/c1cccc([N+](=O)[O-])c1)NC(=O)C1CCCCC1 | -2.1 | 2.7 | 101.0 | 5.5
CC(=O)Nc1ccc(C2Nc3cc(C)c(C)cc3NC3=C2C(=O)CC(C)(C)C3)cc1 (stereo not drawn) | -4.1 | 5.3 | 99.0 | 3.2
Cn1c(C(=O)O)cc2cc(Oc3ccccc3)ccc21 | 1.8 | -4.3 | 97.0 | 3.8
O=C(Cc1cccc2ccccc12)NN=Cc1ccc2c(c1)CCC2 | . | . | 101.0 | .
Cc1cccc(C(=O)NN(C)c2nc(-c3ccccc3)nnc2C(F)(F)F)c1 | 21.1 | -18.7 | 69.0* | 5.5
Cc1cnn(C(=O)c2ccccc2Br)c1 | -4.1 | -5.1 | . | 85.5*
COc1ccc(NC(=O)C2Cc3c(-c4ccc(NC(C)=O)cc4)ccnc3O2)cc1 (stereo not drawn) | . | . | 87.0 | .
O=C(NCc1cccc(F)c1)C1CCN(S(=O)(=O)Cc2ccccc2)CC1 | 6.4 | -1.5 | 95.0 | 72.6*
COC(=O)c1cc(C(=O)N2CCN(c3ccccc3OC)CC2)cc([N+](=O)[O-])c1 | 11.1 | 13.6 | 97.0 | -6.6
COC(=O)[C@]1(C)N[C@H](CN(C)S(=O)(=O)c2ccc(C)cc2)[C@@H]2C(=O)N(Cc3ccccc3)C(=O)[C@@H]21 | . | 24.8 | 88.0 | 61.6*
COc1ccccc1NS(=O)(=O)c1cccc(C(=O)N/N=C/c2c(C)nn(-c3ccccc3)c2N2CCCC2)c1 | -8.3 | 6.5 | 74.0* | 13.4
O=C(CN(C(=O)c1csnn1)c1ccc2c(c1)OCCO2)NCc1ccc(F)cc1 | -2.1 | 2.6 | 82.0 | 3.6
O=C(NCc1ccccc1Cl)C1CCN(S(=O)(=O)N2CCC3(CC2)OCCO3)CC1 | 6.5 | 9.1 | 95.0 | -12.4
COc1ccc(C(=O)NCC(c2ccco2)N2CCOCC2)cc1OC (stereo not drawn) | -15.2 | 2.3 | 105.0 | 6.2
COc1ccc(C(=O)CCNc2ccc(C)c(Cl)c2)cc1 | -0.3 | -6.3 | 96.0 | 2.1
O=C(CCc1ccc(S(=O)(=O)NCCc2ccccc2)cc1)NCc1ccc2c(c1)OCO2 | -7.6 | -1.6 | 102.0 | 2.4
COc1ccccc1NC(=O)CCS(=O)(=O)c1ccc2c(c1)oc(=O)n2C | 7.3 | 4.3 | 99.0 | -7.6
SMILES | PolyA inh | VLA-4 inh | ABCB6 inh MLPCN | JMJD2C inh
Cc1cccc(NS(=O)(=O)c2cccc3nsnc23)c1 | 5.4 | -2.0 | 131.0 | 55.9*
Cc1ccc(S(=O)(=O)NCCN=C(CN2CCCC2)NS(=O)(=O)c2ccc(C)cc2)cc1 | . | 1.6 | 66.0* | .
CCC(=O)c1ccc(OCC(=O)NCCC2=CCCCC2)c(OC)c1 | -1.0 | 10.7 | 96.0 | -2.2
CCNC(=O)c1ccc2c(c1)S(=O)(=O)c1ccccc1C2=O | -0.9 | 12.3 | 90.0 | 51.1*
O=C1CC(=O)N(Cc2ccco2)C(=S)N1 | 3.5 | 16.0 | 93.0 | 0.6
N=C1CCCN1CC(=O)c1cccs1 | 5.2 | 1.1 | 95.0 | 5.4
COC(=O)C(Cc1ccccc1)NC(=O)COc1ccc(C(C)(C)C)cc1 (stereo not drawn) | 20.9 | 4.7 | 94.0 | 60.8*
Cc1c(-c2ccccc2)sc2nc[nH]c(=S)c12 | -5.0 | 4.3 | 97.0 | 77.6
Cc1ccccc1N=C1N=C(N)c2ccccc21 | 11.7 | 11.5 | 92.0 | 59.5*
COCCNC(=O)COc1ccc(C)cc1C(=O)c1cc(C#N)c(=O)n(C2CC2)c1 | 14.9 | 5.2 | 97.0 | 2.9
CCN(CC)c1ccc(/C=C/C(=O)c2cccnc2)cc1 | -9.1 | 50.3* | 111.0 | -8.0
O=C(NC1(C(=O)NC2CCCC2)CCCCC1)c1ccc2c(c1)OCO2 | 2.2 | 7.1 | 69.0* | -7.1
COc1ccc(C(=O)C2CCCN(C(=O)CCc3scnc3C)C2)c(C)c1 (stereo not drawn) | 3.3 | 9.4 | 96.0 | -20.7
CC(C)(C)c1n[nH]c(=S)n(N)c1=O | 10.6 | 8.9 | 92.0 | 8.7
O=C1CC(=O)N(Cc2ccco2)C(=O)N1 | 5.1 | -8.6 | 105.0 | 52.4*
N=c1n(CC(=O)c2cccc([N+](=O)[O-])c2)c2ccccc2n1Cc1ccccc1 | -47.9 | 10.7 | 92.0 | 60.9*
CC(C)N1CC(C(=O)Nc2ccc(Br)c(Cl)c2)CC1=O (stereo not drawn) | 12.4 | 11.4 | 100.0 | 69.5*
CCOC(=O)C1CCN(S(=O)(=O)c2ccc(C)cc2)CC1 | 11.1 | 19.8 | 109.0 | -5.6
CSc1ncccc1C(=O)OCc1c(F)cccc1Cl | -1.2 | -5.1 | 99.0 | -4.2
O=C(CCc1ccc(S(=O)(=O)NCc2ccccc2)cc1)NCc1ccc2c(c1)OCO2 | 8.4 | -2.1 | 97.0 | 52.4*
COc1cc(CNCCNC(=O)c2cccs2)cc(OC)c1OC | 6.6 | 22.4 | 94.0 | -1.0
C=CCn1c(Sc2nnc(C)s2)nc2c1c(=O)[nH]c(=O)n2C | 15.1 | 9.4 | 68.0* | -11.8
O=C(c1cccnc1)c1ncc(C(F)(F)F)cc1Cl | 7.8 | 9.3 | 98.0 | -7.8
Cc1nn(C)c(C)c1S(=O)(=O)N(CC(=O)NCc1cccs1)c1ccc(C(C)C)cc1 | . | 22.3 | 98.0 | .
Clc1ccccc1Cn1nnc2c(NCCN3CCOCC3)ncnc21 | 8.1 | -0.5 | 98.0 | 91.3*
SMILES | PolyA inh | VLA-4 inh | ABCB6 inh MLPCN | JMJD2C inh
CCSc1ccc([C@@H]2[C@@H]3C(=O)N(C)C(=O)[C@@H]3[C@]3(C(=O)OC)CCCCN23)cc1OC | . | 19.1 | 98.0 | .
CCN(C[C@H]1N[C@@](C)(C(=O)OC)[C@H]2C(=O)N(C)C(=O)[C@@H]12)C(=O)Nc1ccc(C)cc1 | . | 7.8 | 98.0 | 51.8*
CN(C)S(=O)(=O)N1CCN(c2cccc(Cl)c2)CC1 | 13.5 | -4.3 | 95.0 | 7.5
Cc1ccc(NC(=O)CSc2nnc(-c3cnccn3)n2Cc2ccco2)cc1 | 1.7 | 30.3 | 94.0 | 6.2
COC(=O)C(NC(=O)c1ccccc1)=C1CCCCC1 | 9.2 | 13.1 | 74.0* | 49.4
COc1ccc2c(c1)c1nnc(SC)nc1n2C | 96.1* | 3.8 | 97.0 | 8.8
Cc1cccc(C)c1NC(=S)NN(Cc1ccccc1)c1ccccc1 | -3.6 | -5.8 | 103.0 | 71.7*
Cc1ccccc1C(=O)N1CCC(C(=O)NC2CCCCCC2)CC1 | 10.1 | -3.3 | 102.0 | 9.7
